A340 absorber = compound light absorbance at 340 nm, profiling panel, artefact control, biochemical, MLSMR library, data from PS, PMK, MK assays. AID 708, 2007. fold change at 10 µM. compound absorbance at 340 nm, fold over control. 65,000 tested, under 10 active;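 active means at 10 µM dose, initial 340 nm absorbance at least 2 fold that of control wells; inactive means change under 2 fold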;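 further: initial absorbance extrapolated from kinetic A340 decline of NADH oxidation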
PMK inhibit = S. pneumoniae PMK inhibitors, primary screen, biochemical, mevalonate pathway, pilot trial included; phosphomevalonate kinase (Streptococcus pneumoniae D39); purified PMK, PK/LDH-coupled NADH absorbance 340 nm; inhibition, % at 10 µM; actives 0.49% (n = 65,000);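 active means top-ranked compounds by inhibition in the single 10 µM screen, taking a fixed number of the strongest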;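 further: 0% = full reaction with DMSO carrier and 100% = background rate without enzyme reaction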
Spn MK inh = S. pneumoniae MK inhibitors, primary screen, biochemical, PK/LDH-coupled NADH absorbance; inhibition, % at 10 µM; mevalonate kinase [Streptococcus pneumoniae D39]; purified MK, PK/LDH-coupled NADH absorbance 340 nm; actives 0.48% (n = 65,000);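 active means ranked among the strongest by inhibition in the single 10 µM screen, a fixed top-ranked set picked for dose follow-up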
NADH enzymes = inhibitors of PK/LDH coupling enzymes, profiling panel, artefact control, biochemical, MLSMR library; IC50, µM (series often up to 10 µM), for the others: at the top dose inhibition; coupled PK/LDH NADH assays, four targets; actives 0.02% (n = 65,000);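 active means single-dose screening hits from any of four coupled enzyme assays that gave an IC50 when retested across doses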;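 further: the DPM-DC format reads NADH fluorescence rather than 340 nm absorbance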
Fluor 339 460 = intrinsic fluorescence of library compounds, ex339/em460 – biochemical, MLSMR library, data from DPM-DC assay, artefact control, profiling panel. actives 5.5% (n = 65,000). fluorescence fold increase at 10 µM. compound autofluorescence, ex339/em460 nm, NADH buffer; hits give high values; 1 = no-compound wells, NADH background;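 active means at 10 µM, mean starting fluorescence two-fold or more over control wells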;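 further: signal is the first read of a kinetic run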
DPM-DC inhibit = S. pneumoniae DPM-DC inhibitors, primary screen, biochemical, PK/LDH-coupled NADH fluorescence. actives 0.49% (n = 65,000). diphosphomevalonate decarboxylase (Streptococcus pneumoniae D39). purified DPM-DC. calls only at 10 µM;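 active means the 320 compounds with the highest percent inhibition in the single-dose primary screen, excluding strongly autofluorescent ones, cut at about 32% in these data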;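 further: kinetic rate of NADH fluorescence loss reporting ADP formed by the decarboxylase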
Active calls of the source: *; i = inactive; x = not tested or not shown; + = active, no number. Sampled rows, rich in hits. Any-hit rate of the full collection: about 6.8%.

SMILES | A340 absorber | PMK inhibit | Spn MK inh | NADH enzymes | Fluor 339 460 | DPM-DC inhibit
Cc1cc(OCC(=O)NCCO)ccc1Cl | 1.1 | 2 | 6 | 3% | 1.1 | i
COC(=O)Nc1c(-c2ccccc2)nc2ccccn12 | 1.1 | 0 | 3 | 2% | 2.1* | x
CC1(C)Cc2nc(N)c(C(=O)NCCO)cc2CO1 | 1.1 | 5 | 2 | 4% | 2.3* | x
CCCc1cc(Nc2c(C)n(C)n(-c3ccccc3)c2=O)n2c(nc3ccccc32)c1C#N | 1 | 0 | 9 | 3% | 1.2 | i
Cc1ccc2nc(SCC(=O)N3CCCC3)[nH]c2c1 | 0.99 | 17 | 6 | 8% | 1 | i
COc1cccc(CN(C)CC(=O)NC(=O)NCc2ccco2)c1 | 1 | 16 | 0 | 3% | 1 | i
Cc1cc(N2CCN(C(=O)c3ccco3)CC2)n2nc(-c3cccc(Cl)c3)cc2n1 | 1 | 2 | 8 | 15% | 0.7 | +
CCn1c2ccccc2c2nnc(SCC(=O)N3CC(C)OC(C)C3)nc21 (centres undefined) | 1.1 | 15 | 6 | 8% | 1.1 | i
O=S(=O)(Nc1cccnc1)c1ccc(Cl)c(C(F)(F)F)c1 | 1.1 | 1 | 2 | 1% | 1.1 | i
CCn1c2ccccc2c2nnc(SCC(=O)Nc3cc(C)on3)nc21 | 1.1 | 19 | 5 | 8% | 0.97 | i
Cc1cc(C)nc(NC(=O)c2cccc(Cl)c2)n1 | 1 | 1 | 0 | 0% | 1.1 | i
CCCCCn1c(N)c(C#N)c2nc3ccccc3nc21 | 1.1 | 10 | 3 | 7% | 5* | x
COc1cccc(N2C(=O)C3CCCN3C2c2ccc(Cl)cc2)c1 (centres undefined) | 1 | 1 | 7 | 3% | 1.1 | i
COCCn1cc(C(=O)N2CCCC(C)C2)c2c3ccccc3n(C)c2c1=O (centres undefined) | 1 | 12 | 8 | 10% | 4.5* | x
Brc1ccccc1-c1nnc(-c2cccnc2)o1 | 1 | 0 | 0 | 0% | 1.1 | i
CCOc1ccc2[nH]c(C)c(CN3CCOCC3)c(=O)c2c1 | 1.1 | 16 | 7 | 13% | 1.6 | i
CN1CCc2c(sc3c2C(=O)NC(c2ccccn2)N3)C1 (centres undefined) | 1 | 15 | 3 | 12% | 2.4* | i
O=c1nc(-c2ccccc2)c2ccccc2[nH]1 | 1.1 | 11 | 10 | 15% | 2.7* | i
CCC(=O)N(Cc1cc2cc(OC)ccc2[nH]c1=O)c1cccc(C)c1 | 1 | 10 | 5 | 11% | 3* | i
CCOC(=O)c1sc2nc(N3CCOCC3)c3c(c2c1N)CCC3 | 1.1 | 5 | 17 | 11% | 3.6* | x
Cc1c(OCc2nn[nH]n2)ccc2c3c(c(=O)oc12)CCCC3 | 1.1 | 4 | 0 | 2% | 3.8* | x
CS(=O)(=O)N(CC(=O)NCCC1=CCCCC1)C1CCCCC1 | 1 | 13 | 6 | 6% | 1 | i
Cc1ccc(C2NC(=O)c3ccccc3N2)s1 (centres undefined) | 1.1 | 13 | 2 | 8% | 2.1* | x
CCOc1ccc(-c2nc(C#N)c(N3CCOCC3)o2)cc1 | 1.1 | 2 | 12 | 7% | 2.2* | x
CCOc1ccc(C2C=C(c3ccc(F)cc3)Nc3ncnn32)cc1 (centres undefined) | 1 | 0 | 0 | 2% | 2.5* | x
O=C(CNC(=O)c1cccs1)NCCN1CCN(c2ccccc2F)CC1 | 0.96 | 25* | 8 | 5% | 1 | i
O=C(O)CCCNS(=O)(=O)c1ccc(Br)s1 | 1 | 3 | 9 | 4% | 1.1 | i
Cc1cc(C)c2c(=O)n(CC(=O)NCCCN3CCN(c4ccccc4F)CC3)sc2n1 | 1 | 8 | 27 | 11% | 1.3 | +
O=C1NC(c2ccccn2)Nc2sc3c(c21)CCC3 (centres undefined) | 1.1 | 9 | 6 | 5% | 1.4 | i

Screening results as filed in PubChem.
